A selection: hits, their analogues and other compounds. The true share with any hit is near 0.55%.
KAT2A inh – qHTS Assay for Inhibitors of GCN5L2. Potency, µM (titrated, usually from 58.9 µM), without a hit: at the top dose activity change, negative = inhibition, most hits filed as inhibitors. GCN5L2 HAT assay, ThioGlo1 CoA-SH fluorescence. 390,000 tested, 0.21% active; also: % is scaled to controls: 0 for no effect and ±100 for the full control effect
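Compounds, pin-transferred from DMSO stocks, meet 20nM GCN5L2 for 15 min before the reaction begins with H3(1-25) peptide (75uM) and acetyl-CoA (70uM). Thiol-reactive ThioGlo1 reports CoA release over 20 min at room temperature.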
ERG Ets-DNA blk – qHTS for Small Molecule Inhibitors of the ERG Ets/DNA interaction; Transcriptional regulator ERG (Homo sapiens), P11308; fluorescence polarization, His-ERG Ets domain / labelled DNA; Potency, µM (highest dose often 76.9 µM), for inactives: at the top dose FP activity, negative = inhibition, most hits filed as inhibitors; 370,000 tested, 0.028% active; AID 624246, 2012; active = well fitted inhibition curve with a large enough effect in the polarisation, with a control signal flat; inconclusive = small, poorly fitted or top-dose-only effect, or effect the other way, or a change in a side signal; inactive = no such curve, though single readings can be large or run the other way; the % refers to the polarisation;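 also: polarization taken with two DNA probes labelled with fluorescein and Texas red; % of control where 0% means no effect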
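His-tagged ERG Ets domain (1 uM in the protein solution; 300mM KCl, 50mM Tris-HCl, 1mM EDTA, 1mM DTT, pH 7.5) received compound, then a probe mix of 5 nM fluorescein-DNA and 100nM Texas-615-DNA. Fluorescence polarization was read for both dyes.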
AT treatment – qHTS Assay for Identifying a Potential Treatment of Ataxia-Telangiectasia | F2112 A-T fibroblasts, KAP-1 phosphorylation AlphaLISA; neocarzinostatin DNA damage 30 min before lysis | Potency, µM (doses to about 57.5 µM), inactives show at the highest dose activation, actives largely listed as activators | 320,000 tested, 0.19% active | AID 485349, 2010; also: % of control where 0% means no effect; nearly all actives have a fitted effect of over 45% in size
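hTERT-immortalized A-T patient fibroblasts (F2112), 500 cells/well in OPTI-MEM, 1% FBS, got compounds for 60 min, then NCS for 30 min at 37C. Lysates were then assayed for phospho-KAP-1 by AlphaLISA (anti-pKAP1 donor, anti-KAP1 acceptor beads), 6 hr at 25C.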
p53 reactivator – qHTS assay for re-activators of p53 using a Luc reporter; H1299 p53-A138V BP100-luciferase reporter, luminescence, 24 h; Potency, µM (titrated, usually from 92.2 µM), without a hit: at the highest dose activity change, positive = activation, actives largely listed as activators; 320,000 tested, 0.063% active; AID 504706, 2011; also: % of control where 0% means no effect; nearly all actives have a fitted effect of over 45% in size
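H1299 (p53-null), stable ts p53-A138V + BP100-Luc; 1000 cells/well, Opti-MEM/10% FBS; cpd 4 pt, 1:5; 24 h, 37 deg C, 5% CO2; detection reagent 10 min RT; luminescence.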
S-ASM inh – Inhibitors of Secretory Acid Sphingomyelinase (S-ASM): qHTS; Sphingomyelin phosphodiesterase (Homo sapiens), P17405; placental ASM, HMU-PC fluorogenic substrate, 60 min; Potency, µM (titrated, usually from 57.5 µM), without a hit: top-dose activity change, negative = inhibition, most hits filed as inhibitors; 340,000 tested, 0.006% active
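qHTS format. ASM enzyme prepared from human placenta hydrolyses the fluorogenic substrate HMU-PC0 (9 uM final) over 60 min at 37 °C after a 10 min compound preincubation.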
Tb PFK inh-1 – qHTS Assay to Find Inhibitors of T. brucei phosphofructokinase | T. brucei PFK, ADP-Glo luminescence | Potency, µM (top dose mostly 57.5 µM), for the others: at the highest dose activity, negative = inhibition, hits mostly inhibitors | 330,000 tested, 0.17% active | AID 485367, 2010;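 also: 0% = uninhibited 1x PFK enzyme wells and -100% = no-enzyme wells; nearly all actives have a fitted effect of over 60% in size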
Target sequence (O15648 whole entry, looked up): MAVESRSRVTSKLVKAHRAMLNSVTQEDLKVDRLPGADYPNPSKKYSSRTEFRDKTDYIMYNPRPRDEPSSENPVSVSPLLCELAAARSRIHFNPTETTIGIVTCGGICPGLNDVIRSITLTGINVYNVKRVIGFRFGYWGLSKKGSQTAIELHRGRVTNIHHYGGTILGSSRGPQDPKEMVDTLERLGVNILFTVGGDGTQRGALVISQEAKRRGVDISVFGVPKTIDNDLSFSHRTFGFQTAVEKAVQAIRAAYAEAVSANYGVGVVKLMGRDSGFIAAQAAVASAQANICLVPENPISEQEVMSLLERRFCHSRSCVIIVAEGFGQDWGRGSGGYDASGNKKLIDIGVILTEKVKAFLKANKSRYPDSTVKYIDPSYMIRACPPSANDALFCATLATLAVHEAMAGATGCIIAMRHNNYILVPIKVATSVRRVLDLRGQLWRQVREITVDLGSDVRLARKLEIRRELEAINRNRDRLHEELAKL
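PFK 1.25 nM, F6P 0.5 mM, ATP 0.1 mM, 0.1 M TEA pH 8.0, 5 mM MgCl2, 0.01% Tween20, 0.1% BSA; 45 min RT. ADP-Glo readout. qHTS titration up to 57 uM; curves fitted, compounds curve-classed.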
Tb PFK KinaseGlo – Tb PFK orthogonal confirmatory assay using ATP depletion (Kinase-Glo Plus) as an alternative measure of Tb PFK activity: Hit Validation; shares compounds with Tb PFK inh-1; Tb PFK enzyme, ATP depletion, Kinase-Glo Plus luminescence; Potency, µM (doses to about 57.5 µM), for the others: at the highest dose inhibition; 1,100 tested, 47% active; calls by dose curve; also: nearly all actives have a fitted effect of over 60% in size
Tb PFK inh-2 – Inhibitors of T. brucei phosphofructokinase: Hit Validation. Potency, µM (series often up to 57.5 µM), for the others: top-dose activity change, negative = inhibition, usual class: inhibitors. 1,100 tested, 41% active. shares compounds with Tb PFK inh-1. purified T. brucei PFK, ADP-Glo luminescence, 45 min;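 also: plate controls were full PFK enzyme control for no effect and no enzyme control for full effect; nearly all actives have a fitted effect of over 60% in size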
* hit, by the source's call. Unless noted, calls follow the shape of the dose curve; as a rule, active = well fitted curve in the direction sought with a large enough effect; inconclusive = small, poorly fitted or top-dose-only effect, or another doubt; inactive = no such curve, though single readings can be large; an effect the other way counts as inactive or inconclusive. Potency is read from the fitted curve at half-maximal effect.

CCc1ccc(N2C(=O)NC(=O)/C(=C\C=C\c3ccco3)C2=O)cc1 was read as KAT2A inh -13.1%, ERG Ets-DNA blk 84.5%, p53 reactivator -15.0%, S-ASM inh -2.7%, Tb PFK inh-1 inconclusive, Tb PFK KinaseGlo inconclusive and Tb PFK inh-2 inconclusive.
Screening Cc1ccc(NC(=O)CN(C)C(=O)c2cccc(-n3cccc3)c2)cc1 returned KAT2A inh inconclusive, ERG Ets-DNA blk -2.1%, AT treatment 1.4%, p53 reactivator -1.5%, S-ASM inh -4.0%, Tb PFK inh-1 inconclusive, Tb PFK KinaseGlo inconclusive and Tb PFK inh-2 inconclusive.
Screening C/C(=N\NC(=O)Cc1ccc(Cl)c(Cl)c1)c1cccnc1 returned KAT2A inh -7.0%, ERG Ets-DNA blk -4.8%, AT treatment 12.8%, p53 reactivator 0.0%, S-ASM inh -0.1%, Tb PFK inh-1 19µM*, Tb PFK KinaseGlo 12µM* and Tb PFK inh-2 inconclusive.
Screening CCCN(CCC)[C@@H]1CCc2c(OC)cccc2[C@@H]1C returned KAT2A inh 3.6%.
For CCCC[C@@H](C)[C@@H](OC(=O)C[C@@H](CC(=O)O)C(=O)O)[C@H](C[C@@H](C)C[C@H](O)CCCC[C@@H](O)C[C@H](O)[C@H](C)N)OC(=O)C[C@H](CC(=O)O)C(=O)O the results were KAT2A inh -5.8%.
CNc1cccccc1=S was read as KAT2A inh inconclusive, ERG Ets-DNA blk -12.9%, AT treatment 1.5%, p53 reactivator inconclusive, S-ASM inh -1.4%, Tb PFK inh-1 12µM*, Tb PFK KinaseGlo inconclusive and Tb PFK inh-2 inconclusive.
`CCCN(CCC)c1c([N+](=O)[O-])cc(S(N)(=O)=O)cc1[N+](=O)[O-]` gave KAT2A inh -8.6%.
For CCCCCc1nnc(NC(=O)Cc2cccs2)s1 the results were KAT2A inh inconclusive, ERG Ets-DNA blk 0.6%, AT treatment -1.1%, p53 reactivator 3.8%, S-ASM inh -2.2%, Tb PFK inh-1 inconclusive, Tb PFK KinaseGlo inconclusive and Tb PFK inh-2 inconclusive.
For O=C(NCc1ccc(Cl)c(Cl)c1)c1ccc2c(c1)OCO2 the results were KAT2A inh -3.9%, ERG Ets-DNA blk 12.0%, AT treatment 7.0%, p53 reactivator 10.6%, S-ASM inh 1.2%, Tb PFK inh-1 23.9µM*, Tb PFK KinaseGlo 7.57µM* and Tb PFK inh-2 8.49µM*.
`Cc1cccc(N2CCN(C(=S)c3ccc([N+](=O)[O-])cc3)CC2)c1` gave KAT2A inh -17.3%, ERG Ets-DNA blk -6.7%, AT treatment 0.1%, p53 reactivator 14.0%, S-ASM inh -0.7%, Tb PFK inh-1 inconclusive, Tb PFK KinaseGlo 23.9µM* and Tb PFK inh-2 inconclusive.
Screening CC(=O)c1ccc2c(c1)OCO2 returned KAT2A inh -2.6%, ERG Ets-DNA blk -6.0%, AT treatment -6.2%, p53 reactivator 3.9%, S-ASM inh 3.7% and Tb PFK inh-1 -4.6%.
For NCCCCC(NC(CCc1ccccc1)C(=O)O)C(=O)N1CCCC1C(=O)O (configuration not stated) the results were KAT2A inh 14.8%.
COC(=O)NCc1ccc(Cl)c(Cl)c1 was read as KAT2A inh -2.1%, ERG Ets-DNA blk 1.9%, AT treatment 8.5%, p53 reactivator -3.8%, S-ASM inh 2.3%, Tb PFK inh-1 21.3µM*, Tb PFK KinaseGlo 10.7µM* and Tb PFK inh-2 30.1µM*.
Screening COc1ccc(CN2CCN(C(=O)COc3ccccc3)CC2)c(OC)c1 returned KAT2A inh 3.2% and ERG Ets-DNA blk 10.4%.
`Cc1ccc(N/C=C(\C2OC(=O)c3ccccc32)[N+](=O)[O-])c(C)c1` (configuration not stated) gave KAT2A inh -9.2%, ERG Ets-DNA blk 12.7%, AT treatment 0.9%, p53 reactivator -8.8%, S-ASM inh -3.6%, Tb PFK inh-1 inconclusive, Tb PFK KinaseGlo 1.1% and Tb PFK inh-2 0.0%.
`Cc1cc(C)c(OCC(=O)Nc2cc(C(=O)O)cc(C(=O)O)c2)cc1C` gave KAT2A inh -2.2%, ERG Ets-DNA blk -3.7%, AT treatment 6.4%, p53 reactivator -0.8%, S-ASM inh 18.2%, Tb PFK inh-1 21.3µM*, Tb PFK KinaseGlo 8.49µM* and Tb PFK inh-2 19µM*.
`CCc1nnc(NC(=O)CSc2ccc(-c3ccco3)nn2)s1` gave KAT2A inh inconclusive, ERG Ets-DNA blk -1.1%, AT treatment -5.1%, p53 reactivator 2.5%, S-ASM inh 0.2% and Tb PFK inh-1 inconclusive.
`CCOC(=O)Cn1c(=N)n(CCOc2ccc(F)cc2)c2ccccc21` gave KAT2A inh -1.2%, ERG Ets-DNA blk -8.0%, AT treatment 8.9%, p53 reactivator -1.3%, S-ASM inh -1.2%, Tb PFK inh-1 5.36µM*, Tb PFK KinaseGlo 3.01µM* and Tb PFK inh-2 5.36µM*.
S=c1[nH]nc(Cn2c(-c3ccccn3)nc3ccccc32)n1-c1ccc2c(c1)OCCO2 was read as KAT2A inh -4.1%, ERG Ets-DNA blk 5.4%, AT treatment inconclusive, p53 reactivator 12.7%, S-ASM inh 3.0% and Tb PFK inh-1 -0.5%.

Assay outcomes (PubChem BioAssay)
